From PubChem BioAssay AID1159580 (chemical genetic matrix, 2015)
Where “and” joins values, the source holds several entries; their conditions need not be identical. Equal values may be shown once. About 2,000 (36%) of roughly 5,500 compounds were called active. Not shown: some 18% with an inconclusive outcome. Rule as the data show it: active = normalized growth mostly below about 0.91 (no sharp cut-off); inconclusive = no clear call, values can overlap the other calls; inactive = mostly above about 0.92. This is one part of the list.

Experiment: chemical genetic growth profiling, strain panel (AID 1159580);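 also: tested at 20 µM; growth read once vehicle control cultures reached saturation at 30 °C; 1 = growth at the plate median or of vehicle wells; lower values mean less growth of the strain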
Settings: S. cerevisiae deletion strains, growth OD

Measured: normalized growth

CCCNC(=O)NS(=O)(=O)c1ccc(Cl)cc1
inactive: locus YAL013W, strain DEP1, active compounds read low 1.01 and 0.978 | locus YAL021C, strain ccr4, active compounds read low 1.02 | locus YAL026C, strain drs2, active compounds read low 1.01 | locus YAL030W, strain snc1, active compounds read low 1.01 | locus YAL040C, strain CLN3, active compounds read low 1.09 | locus YBL061C, strain skt5, active compounds read low 1.01 | locus YBR009C, strain hhf1, active compounds read low 1.02 | locus YBR021W, strain FUR4, active compounds read low 1.03 | locus YBR023C, strain chs3, active compounds read low 1.02 | locus YBR171W, strain sec66, active compounds read low 1.01 | locus YBR229C, strain ROT2, active compounds read low 0.993 | locus YBR231C, strain swc5, active compounds read low 1.01 | locus YBR279W, strain paf1, active compounds read low 1.01 | locus YCL011C, strain gbp2, active compounds read low 1 | locus YCL016C, strain dcc1, active compounds read low 1.01 | locus YCL029C, strain bik1, active compounds read low 1.01 | locus YCL061C, strain MRC1 (second series), active compounds read low 0.997 | locus YCL069W, strain vba3, active compounds read low 1.01 | locus YCR088W, strain abp1, active compounds read low 0.996 | locus YDL005C, strain med2, active compounds read low 1.01 | locus YDL035C, strain GPR1, active compounds read low 1 | locus YDL040C, strain nat1, active compounds read low 1.01 | locus YDL074C, strain BRE1, active compounds read low 1.01 | locus YDL101C, strain DUN1, active compounds read low 1.03 | locus YDL134C, strain PPH21, active compounds read low 1 | locus YDL185W, strain tfp1, active compounds read low 1 | locus YDL192W, strain arf1, active compounds read low 1.03 | locus YDR001C, strain nth1, active compounds read low 1.01 | locus YDR069C, strain doa4, active compounds read low 1.03 | locus YDR101C, strain arx1, active compounds read low 1.01 | locus YDR137W, strain rgp1, active compounds read low 0.994 | locus YDR150W, strain NUM1, active compounds read low 0.986 and 1 | locus YDR159W, strain sac3, active compounds read low 1.01 | locus YDR162C, strain NBP2, active compounds read low 0.984 | locus YDR195W, strain ref2 1.03 | locus YDR297W, strain sur2, active compounds read low 1.02 | locus YDR318W, strain mcm21, active compounds read low 1.01 | locus YDR334W, strain swr1, active compounds read low 1.01 | locus YDR335W, strain msn5, active compounds read low 1.02 | locus YDR363W, strain ESC2, active compounds read low 0.97 | locus YDR388W, active compounds read low 1.01 | locus YDR392W, strain spt3, active compounds read low 1 | locus YDR502C, strain sam2, active compounds read low 1.05 | locus YEL003W, strain gim4, active compounds read low 1.02 | locus YEL037C, strain rad23, active compounds read low 1.01 | locus YEL061C, strain CIN8 (second series), active compounds read low 1.02 | locus YEL061C, strain CIN8, active compounds read low 0.997 | locus YER002W, strain NOP16, active compounds read low 1.01 | locus YER015W, strain faa2, active compounds read low 1.02 | locus YER016W, strain bim1, active compounds read low 0.989 | locus YER110C, active compounds read low 0.998 | locus YER111C, strain swi4, active compounds read low 1.02 | locus YER155C, strain BEM2 (second series), active compounds read low 1.03 | locus YER155C, strain BEM2, active compounds read low 1.01 | locus YER167W, strain BCK2, active compounds read low 1 | locus YFR010W, strain ubp6, active compounds read low 1.04 | locus YGL078C, strain dbp3, active compounds read low 1.02 | locus YGL167C, strain pmr1, active compounds read low 0.991 | locus YGL173C, strain kem1, active compounds read low 1.02 | locus YGL227W, strain vid30, active compounds read low 1.02 | locus YGL240W, strain doc1, active compounds read low 1.03 | locus YGL248W, strain PDE1, active compounds read low 1.03 | locus YGL253W, strain hxk2, active compounds read low 1.01 | locus YGR135W, strain pre9, active compounds read low 1.05 | locus YGR229C, strain SMI1, active compounds read low 0.994 | locus YGR252W, strain gcn5, active compounds read low 1.07 | locus YHR013C, strain ard1, active compounds read low 1.05 | locus YHR027C, strain rpn1, active compounds read low 1.01 | locus YHR030C, strain SLT2, active compounds read low 0.991 and 1.01 | locus YHR079C, strain IRE1 (second series), active compounds read low 1.01 | locus YHR079C, strain IRE1, active compounds read low 0.986 | locus YHR094C, strain hxt1, active compounds read low 1.01 | locus YHR129C, strain ARP1, active compounds read low 1.01 | locus YHR142W, strain chs7, active compounds read low 1.04 | locus YHR200W, strain rpn10, active compounds read low 1.01 | locus YIL066C, strain RNR3, active compounds read low 0.998 | locus YIL073C, strain SPO22, active compounds read low 1.02 | locus YIL125W, strain kgd1, active compounds read low 0.997 | locus YIR030C, strain dcg1, active compounds read low 0.997 | locus YJL092W, strain hpr5, active compounds read low 1 | locus YJL095W, strain BCK1 (second series), active compounds read low 1.02 | locus YJL095W, strain BCK1, active compounds read low 1.05 and 0.979 | locus YJL115W, strain asf1, active compounds read low 1.02 | locus YJL129C, strain trk1, active compounds read low 1.02 | locus YJL134W, strain LCB3, active compounds read low 0.996 | locus YJL154C, strain vps35, active compounds read low 1.01 | locus YJL164C, strain tpk1, active compounds read low 1.01 | locus YJL166W, strain qcr8, active compounds read low 1.01 | locus YJL168C, strain set2, active compounds read low 1.01 | locus YJL187C, strain SWE1 (second series), active compounds read low 1.03 | locus YJR043C, strain POL32, active compounds read low 1 | locus YJR066W, strain TOR1, active compounds read low 0.983 | locus YKL009W, strain mrt4, active compounds read low 1.01 | locus YKL068W, active compounds read low 0.984 | locus YKL085W, strain MDH1 (second series), active compounds read low 0.979 | locus YKL085W, strain MDH1, active compounds read low 0.979 | locus YKL160W, strain elf1, active compounds read low 1.02 | locus YKR001C, strain vps1, active compounds read low 0.992 | locus YKR026C, strain gcn3, active compounds read low 0.99 | locus YKR091W, strain srl3, active compounds read low 1.01 | locus YLL001W, strain dnm1, active compounds read low 1.01 | locus YLL026W, active compounds read low 1.02 | locus YLL041C, strain sdh2, active compounds read low 0.991 | locus YLR027C, strain aat2, active compounds read low 1.01 | locus YLR039C, strain RIC1, active compounds read low 0.967 | locus YLR058C, strain SHM2, active compounds read low 1.02 | locus YLR102C, strain apc9, active compounds read low 1 | locus YLR113W, strain HOG1, active compounds read low 0.99 | locus YLR221C, strain rsa3, active compounds read low 1 | locus YLR258W, strain gsy2, active compounds read low 1.01 | locus YLR262C, strain YPT6 (second series), active compounds read low 1 | locus YLR262C, strain YPT6, active compounds read low 0.977 | locus YLR268W, strain sec22, active compounds read low 1.01 | locus YLR320W, strain mms22, active compounds read low 1.02 | locus YLR330W, strain CHS5, active compounds read low 1 | locus YLR342W, strain FKS1 (second series), active compounds read low 0.984 | locus YLR342W, strain FKS1, active compounds read low 1.02 | locus YLR357W, strain rsc2, active compounds read low 1.03 | locus YLR370C, strain arc18, active compounds read low 1.02 | locus YLR371W, strain rom2, active compounds read low 0.997 | locus YLR384C, strain iki3, active compounds read low 1.03 | locus YLR418C, strain cdc73, active compounds read low 1.08 | locus YML016C, strain PPZ1, active compounds read low 0.997 | locus YML032C, strain rad52, active compounds read low 0.996 | locus YML120C, strain ndi1, active compounds read low 1.02 | locus YML124C, strain tub3, active compounds read low 0.997 | locus YMR058W, strain fet3, active compounds read low 1 | locus YMR078C, strain ctf18, active compounds read low 1 | locus YMR125W, strain sto1, active compounds read low 1 | locus YMR129W, active compounds read low 1.01 | locus YMR205C, strain PFK2, active compounds read low 1.02 | locus YMR223W, strain ubp8, active compounds read low 1.03 | locus YMR231W, strain pep5, active compounds read low 1.01 | locus YMR263W, strain SAP30, active compounds read low 0.991 | locus YMR307W, strain GAS1, active compounds read low 1.09 | locus YNL067W, strain RPL9B, active compounds read low 1.03 | locus YNL071W, strain lat1, active compounds read low 1.03 | locus YNL128W, strain TEP1, active compounds read low 1.01 | locus YNL153C, strain GIM3, active compounds read low 1.02 and 1.01 | locus YNL175C, strain NOP13, active compounds read low 1.02 | locus YNL183C, strain NPR1, active compounds read low 0.935 | locus YNL197C, strain WHI3, active compounds read low 1.02 | locus YNL209W, strain ssb2, active compounds read low 1 | locus YNL224C, strain SQS1, active compounds read low 0.983 | locus YNL233W, strain BNI4, active compounds read low 1.02 | locus YNL248C, strain rpa49, active compounds read low 1.09 | locus YNL250W, strain rad50, active compounds read low 1 | locus YNL271C, strain bni1, active compounds read low 1.01 | locus YNL298W, strain CLA4, active compounds read low 0.99 | locus YNL307C, strain MCK1, active compounds read low 1.01 | locus YNL322C, strain KRE1 (second series), active compounds read low 1 | locus YNL322C, strain KRE1, active compounds read low 0.988 | locus YNR049C, strain mso1, active compounds read low 1.02 | locus YNR052C, strain pop2, active compounds read low 1.01 | locus YOL012C, strain htz1 0.677 | locus YOL147C, strain pex11, active compounds read low 0.996 | locus YOR001W, strain rrp6, active compounds read low 1.02 | locus YOR061W, strain CKA2, active compounds read low 1.01 | locus YOR069W, strain VPS5, active compounds read low 0.992 | locus YOR070C, strain gyp1, active compounds read low 1.01 | locus YOR080W, strain dia2, active compounds read low 1.03 | locus YOR083W, strain WHI5 (second series), active compounds read low 0.985 | locus YOR083W, strain WHI5, active compounds read low 1.01 | locus YOR106W, strain vam3, active compounds read low 1.01 | locus YOR136W, strain idh2, active compounds read low 1 | locus YOR144C, strain elg1, active compounds read low 1.01 | locus YOR184W, strain ser1, active compounds read low 1.01 | locus YOR231W, strain MKK1, active compounds read low 0.971 | locus YOR265W, strain rbl2, active compounds read low 1.01 | locus YOR270C, strain vph1, active compounds read low 1.01 | locus YOR290C, strain snf2, active compounds read low 1.02 | locus YOR316C, strain cot1, active compounds read low 1 | locus YPL051W, strain arl3, active compounds read low 1.02 | locus YPL078C, strain atp4, active compounds read low 1.02 | locus YPL106C, strain sse1, active compounds read low 1.03 | locus YPL240C, strain hsp82, active compounds read low 1.01 | locus YPL241C, strain CIN2, active compounds read low 0.997 | locus YPL256C, strain CLN2, active compounds read low 0.975 | locus YPR119W, strain clb2, active compounds read low 0.999 | locus YPR141C, strain kar3, active compounds read low 1 | locus YPR163C, strain tif3, active compounds read low 1 | locus YPR167C, strain met16, active compounds read low 1 | strain wtn01, active compounds read low 1.01
